Measurements: PubChem BioAssay (NCI)
This is part of a sample that, as a whole, favours compounds with a hit. Of some 83,000 tested, about 20% had one in any assay.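 Treatment: one concentration, 48 hours, 96-well format. Scoring: percent growth, with anything below 10 considered active.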 A number with no mark means an inactive call. Activity calls are given as the source filed them.

Tested on: RPMI-8226 leukemia
Experiment: NCI-60 one-dose screen, 48 h (100 = growth as untreated, 0 = no growth, -100 = all killed)
Conditions: 10 µM unless noted

With O=C(NNc1nc2cc(C(F)(F)F)ccc2n2cccc12)c1cnccn1 as the compound, how does the growth read?
The growth was 1.97% (active).

Which growth does the source give for Cc1cccc(NC(=O)[C@]23CCC(C)(C)CC2C2=CCC4[C@@]5(C)C[C@@H](O)[C@H](O)[C@@](C)(CO)C5CC[C@@]4(C)[C@]2(C)CC3)c1 (stereo not given in full) here?
The growth was 2.61% (active).

Which growth does the source give for CCCCSc1nc(NCCc2c[nH]c3ccccc23)c(C#N)c(-c2ccc(F)cc2)n1 here?
The growth was 49.7%.

Which growth does the source give for COc1ccc(-c2ccnc(SCc3cc4cc(Cl)ccc4[nH]c3=O)n2)cc1 here?
Its growth is 73.8%.

For O=c1[nH]c2ccccc2cc1CSc1nccc(-c2ccc3ccccc3c2)n1, which growth is on record?
The growth was 52.1%.

For CCCCCCCCc1ccc(S(=O)(=O)Nc2ccc(CC)cc2C(=O)O)cc1, which growth is on record?
Its growth is 71.1%.

With N#Cc1c(-c2cccc(O)c2O)cc(-c2ccc3ccccc3c2)[nH]c1=O as the compound, how does the growth read?
Its growth is 60.9%.

How did the growth turn out when O=c1[nH]n(C(=S)N/N=C/c2ccccc2Cl)c(=O)c2ccccc12 was run?
The growth was -1.71% (active).

Which growth does the source give for COc1ccc(C(=O)/C=C/c2cccc(Cl)c2Cl)cc1S(N)(=O)=O here?
Its growth is -8.84% (active).

COc1ccc(C(=O)/C=C/c2cccnc2)cc1S(N)(=O)=O was tested. Which growth did it give?
Its growth is -7.06% (active).

Which growth does the source give for CCCCCCCCc1ccc(C(=O)Nc2cccc(P(=O)(O)O)c2)cc1 here?
The growth was 96.4%.

For O=C(c1ccc(Cl)cc1)c1ccc(OCCCN2CCN(c3ccncc3)CC2)cc1, which growth is on record?
The growth was 10.2%.

With CCCCSc1nc(NCCc2c[nH]c3ccccc23)c(C#N)c(-c2ccccc2)n1 as the compound, how does the growth read?
The growth was 14.1%.

O=C1N/C(=N\c2nccs2)S/C1=C\C=C/c1ccccc1 was tested. Which growth did it give?
Its growth is 39.4%.

Which growth does the source give for CC(=O)OC[C@@]1(C)C2CC[C@]3(C)C(CC=C4C5CC(C)(C)CC[C@]5(C(=O)Nc5cccc(C)c5)CC[C@]43C)[C@@]2(C)C[C@@H](OC(C)=O)[C@@H]1OC(C)=O (stereo not given in full) here?
The growth was 15.9%.

With COc1ccc(C(SCCNCc2cc(N(C)C)ccn2)(c2ccccc2)c2ccccc2)cc1 as the compound, how does the growth read?
The growth was -27.1% (active).

How did the growth turn out when O=c1onc(-c2cc3ccccc3nc2Cl)n1-c1cccc2ccccc12 was run?
Its growth is 40.6%.

Which growth does the source give for COc1ccc(C2=NN(c3ccccc3)C(c3ccc(OCc4ccccc4)c(OC)c3)C2)cc1OC (stereo not given) here?
The growth was 120%.

Nc1n[nH]c2cccc(C#Cc3cccc(NC(=O)c4cccc(Cl)c4)c3)c12 was tested. Which growth did it give?
Its growth is 29.9%.

Which growth does the source give for CC(=O)Nc1cccc(Nc2nc(N[C@H]3CCCc4ccccc43)c3ccccc3n2)c1 here?
Its growth is 103%.

How did the growth turn out when N/C(=N\c1nc2ccccc2s1)NC(=O)NCCCCCCO was run?
The growth was 46%.

Which growth does the source give for COc1ccc2c(c1)C(=N/N=C(\C)c1ccc(OC)c(S(N)(=O)=O)c1)C(=O)N2 here?
Its growth is 83%.

Which growth does the source give for CCCSc1nc(NCCc2c[nH]c3ccccc23)c(C#N)c(-c2ccc(F)cc2)n1 here?
Its growth is 38.4%.

How did the growth turn out when O=c1[nH]c2ccccc2cc1CSc1cccc(Nc2nccc(-c3ccc4ccccc4c3)n2)c1 was run?
Its growth is 49.4%.

With CCN(CC)c1ccnc(CNCCSC(c2ccccc2)(c2ccccc2)c2ccc(C)cc2)c1 as the compound, how does the growth read?
The growth was -42% (active).

CC1(C)CC[C@]2(C(=O)Nc3ccc(Br)cc3)CC[C@]3(C)C(=CCC4[C@@]5(C)C[C@@H](O)[C@H](O)[C@@](C)(CO)C5CC[C@]43C)C2C1 (stereo not given in full) was tested. Which growth did it give?
The growth was -33.5% (active).

CCC(C)(C)c1ccc(OCCCCCCN2CCN(c3ccncc3)CC2)cc1 was tested. Which growth did it give?
The growth was -44.5% (active).

COc1ccc(C(=O)/C=C/c2ccc(Cl)c(Cl)c2)cc1S(N)(=O)=O was tested. Which growth did it give?
Its growth is -6.75% (active).

Cc1cc(N=C2NC(=O)CS2)n[nH]1 was tested. Which growth did it give?
The growth was 144%.

Cc1ccc(C(=O)CSc2nc3ccc(F)cc3c(=O)n2-c2ccc(Cl)cc2)cc1 was tested. Which growth did it give?
Its growth is 93.9%.

For COc1ccc(C(=O)/C=C/c2cccc(Br)c2)cc1S(N)(=O)=O, which growth is on record?
Its growth is -15.9% (active).

For Cc1sc(C(NC(=O)OCCn2c([N+](=O)[O-])cnc2C)C(F)(F)Cl)nc1-c1ccc(OC(F)(F)F)cc1 (stereo not given), which growth is on record?
Its growth is 2.36% (active).

Tested on: OVCAR-8 ovarian
Experiment: as above
Conditions: 10 µM unless noted

O=C(NNc1nc2cc(C(F)(F)F)ccc2n2cccc12)c1cnccn1 was tested. Which growth did it give?
Its growth is -77.2% (active).

How did the growth turn out when Cc1cccc(NC(=O)[C@]23CCC(C)(C)CC2C2=CCC4[C@@]5(C)C[C@@H](O)[C@H](O)[C@@](C)(CO)C5CC[C@@]4(C)[C@]2(C)CC3)c1 (stereo not given in full) was run?
Its growth is 39.3%.

With CCCCSc1nc(NCCc2c[nH]c3ccccc23)c(C#N)c(-c2ccc(F)cc2)n1 as the compound, how does the growth read?
Its growth is 75.1%.

For COc1ccc(-c2ccnc(SCc3cc4cc(Cl)ccc4[nH]c3=O)n2)cc1, which growth is on record?
The growth was 34.1%.

For O=c1[nH]c2ccccc2cc1CSc1nccc(-c2ccc3ccccc3c2)n1, which growth is on record?
The growth was 79.6%.

For CCCCCCCCc1ccc(S(=O)(=O)Nc2ccc(CC)cc2C(=O)O)cc1, which growth is on record?
The growth was 95.1%.

How did the growth turn out when COc1cc(OC)c2c3nc4cc(C)c(C)cc4nc3n(CCN(C)C)c2c1 was run?
The growth was -0.293% (active).

N#Cc1c(-c2cccc(O)c2O)cc(-c2ccc3ccccc3c2)[nH]c1=O was tested. Which growth did it give?
Its growth is 69.8%.

With O=c1[nH]n(C(=S)N/N=C/c2ccccc2Cl)c(=O)c2ccccc12 as the compound, how does the growth read?
The growth was 4.91% (active).

Which growth does the source give for COc1ccc(C(=O)/C=C/c2cccc(Cl)c2Cl)cc1S(N)(=O)=O here?
Its growth is -64% (active).

Which growth does the source give for COc1ccc(C(=O)/C=C/c2cccnc2)cc1S(N)(=O)=O here?
Its growth is 17.6%.

Cc1cc2nc3c4ccccc4n(CC4=NCCN4)c3nc2cc1C was tested. Which growth did it give?
Its growth is -21.1% (active).

CCCCCCCCc1ccc(C(=O)Nc2cccc(P(=O)(O)O)c2)cc1 was tested. Which growth did it give?
Its growth is 99.7%.

Cc1cc2nc3c([nH]c2cc1C)c1ccc(=O)cc1n3CCN(C)C was tested. Which growth did it give?
Its growth is 34%.

How did the growth turn out when O=C(c1ccc(Cl)cc1)c1ccc(OCCCN2CCN(c3ccncc3)CC2)cc1 was run?
The growth was 75.7%.

For CCCCSc1nc(NCCc2c[nH]c3ccccc23)c(C#N)c(-c2ccccc2)n1, which growth is on record?
The growth was 49.2%.

For O=C1N/C(=N\c2nccs2)S/C1=C\C=C/c1ccccc1, which growth is on record?
Its growth is 13.7%.

With CC(=O)OC[C@@]1(C)C2CC[C@]3(C)C(CC=C4C5CC(C)(C)CC[C@]5(C(=O)Nc5cccc(C)c5)CC[C@]43C)[C@@]2(C)C[C@@H](OC(C)=O)[C@@H]1OC(C)=O (stereo not given in full) as the compound, how does the growth read?
The growth was 39.7%.

With COc1ccc(C(SCCNCc2cc(N(C)C)ccn2)(c2ccccc2)c2ccccc2)cc1 as the compound, how does the growth read?
Its growth is -5.35% (active).

With O=c1onc(-c2cc3ccccc3nc2Cl)n1-c1cccc2ccccc12 as the compound, how does the growth read?
Its growth is 51.4%.

COc1ccc(C2=NN(c3ccccc3)C(c3ccc(OCc4ccccc4)c(OC)c3)C2)cc1OC (stereo not given) was tested. Which growth did it give?
Its growth is 92.6%.

For Nc1n[nH]c2cccc(C#Cc3cccc(NC(=O)c4cccc(Cl)c4)c3)c12, which growth is on record?
The growth was 21.4%.

Which growth does the source give for O=C(Cn1c2c(sc1=O)[C@H]1[C@@H](O)[C@@H](O)[C@H](O)[C@@H]1CS2)N1CCOCC1 here?
Its growth is 108%.

With CC(=O)Nc1cccc(Nc2nc(N[C@H]3CCCc4ccccc43)c3ccccc3n2)c1 as the compound, how does the growth read?
Its growth is 103%.

With N/C(=N\c1nc2ccccc2s1)NC(=O)NCCCCCCO as the compound, how does the growth read?
The growth was 50.7%.

With COc1ccc2c(c1)C(=N/N=C(\C)c1ccc(OC)c(S(N)(=O)=O)c1)C(=O)N2 as the compound, how does the growth read?
Its growth is 92.7%.

Which growth does the source give for CCCSc1nc(NCCc2c[nH]c3ccccc23)c(C#N)c(-c2ccc(F)cc2)n1 here?
The growth was 65.2%.

How did the growth turn out when O=c1[nH]c2ccccc2cc1CSc1cccc(Nc2nccc(-c3ccc4ccccc4c3)n2)c1 was run?
Its growth is 74.9%.

CCN(CC)c1ccnc(CNCCSC(c2ccccc2)(c2ccccc2)c2ccc(C)cc2)c1 was tested. Which growth did it give?
Its growth is -90.3% (active).

With CN(C)CCn1c2ccccc2c2nc3cc(C(F)(F)F)ccc3nc21 as the compound, how does the growth read?
Its growth is 35.7%.

With CC1(C)CC[C@]2(C(=O)Nc3ccc(Br)cc3)CC[C@]3(C)C(=CCC4[C@@]5(C)C[C@@H](O)[C@H](O)[C@@](C)(CO)C5CC[C@]43C)C2C1 (stereo not given in full) as the compound, how does the growth read?
The growth was 25.6%.

CCC(C)(C)c1ccc(OCCCCCCN2CCN(c3ccncc3)CC2)cc1 was tested. Which growth did it give?
The growth was 54%.

With COc1ccc(C(=O)/C=C/c2ccc(Cl)c(Cl)c2)cc1S(N)(=O)=O as the compound, how does the growth read?
The growth was -45.3% (active).

Which growth does the source give for Cc1cc(N=C2NC(=O)CS2)n[nH]1 here?
Its growth is 106%.

Which growth does the source give for Cc1ccc(C(=O)CSc2nc3ccc(F)cc3c(=O)n2-c2ccc(Cl)cc2)cc1 here?
Its growth is 37.8%.

How did the growth turn out when COc1ccc(C(=O)/C=C/c2cccc(Br)c2)cc1S(N)(=O)=O was run?
Its growth is -95.1% (active).

For Cc1sc(C(NC(=O)OCCn2c([N+](=O)[O-])cnc2C)C(F)(F)Cl)nc1-c1ccc(OC(F)(F)F)cc1 (stereo not given), which growth is on record?
Its growth is -65.9% (active).

With COc1ccc(NC(=O)Cn2c3c(sc2=O)[C@H]2[C@@H](O)[C@@H](O)[C@H](O)[C@@H]2CS3)cc1 as the compound, how does the growth read?
Its growth is 103%.
